Results filed as inconclusive are left out. Where a call stands in place of a potency, no number is given. Calls of active or inactive are those of the source. Unless noted, calls come from the whole dose curve; as a rule, active = well fitted curve in the direction sought with a large enough effect; inconclusive = small, poorly fitted or top-dose-only effect, or another doubt; inactive = no such curve, though single readings can be large; an effect the other way counts as inactive or inconclusive.
Experiments:
[1] = target: Estrogen receptor (Homo sapiens) (UniProt P03372); assay: qHTS assay for small molecule agonists of estrogen receptor alpha signaling (AID 588514; calls by dose curve; note: nearly all actives have a fitted effect of over 70% in size)
Outline: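 ER-alpha-UAS-bla GripTite HEK 293 cells in medium with 2% charcoal/dextran-treated FBS were treated with compound titrations at 37 C for 18 hrs; beta-lactamase reporter read by CCF4 fluorescence after 2 hrs at RT.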

[2] = qHTS assay for small molecule antagonists of peroxisome proliferator-activated receptor delta signaling (AID 588535; active = well fitted inhibition curve with a large enough effect in the signal ratio, with a control signal flat, not every such curve was filed as active; the % refers to the signal ratio;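 for max response: cells co-treated with a PPAR-delta agonist as stimulator during compound exposure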); conditions: HEK293T PPARd-UAS-bla, beta-lactamase FRET ratio, 18 h; 460 nm channel
Outline: (§1)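 Cells were seeded at 4000 per well in assay medium containing 2% charcoal/dextran FBS and held 5 hrs at 37 C. Compounds were then added for 18 hrs. CCF4 substrate was applied for 2 hrs at room temperature before fluorescence reading.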

[3] = target: Peroxisome proliferator-activated receptor delta (Homo sapiens) (UniProt Q03181); assay: as above
Outline: as §1

[4] = target: Peroxisome proliferator-activated receptor gamma (Homo sapiens) (UniProt P37231); assay: qHTS assay for small molecule agonists of peroxisome proliferator-activated receptor gamma signaling (AID 588536; active = well fitted curve in the direction sought with a large enough effect in the signal ratio, with a control signal flat, not every such curve was filed as active; the % refers to the signal ratio)
Outline: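 HEK293 UAS-bla reporter line, 1% charcoal/dextran FBS; titration, 16 h, 37 C; CCF4 loading 2 h RT; fluorescence 460/530 nm. Normalized to rosiglitazone 2 uM = 100%, DMSO = 0%.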

[5] = target: Vitamin D3 receptor (Homo sapiens) (UniProt P11473); assay: qHTS assay for small molecule antagonists of vitamin D receptor signaling (AID 588541; calls by dose curve;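 note: receptor activated by calcitriol during compound treatment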)
Outline: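 VDR-UAS-bla HEK293T cells in 2% charcoal-stripped FBS were stimulated with 1-alpha,25-dihydroxyvitamin D3 (3 nM final) plus compound for 16 h at 37 C. The beta-lactamase CCF4 readout was normalized to 50 nM agonist and DMSO, and Hill fits gave IC50.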

[6] = target: Vitamin D3 receptor (Homo sapiens) (UniProt P11473); assay: qHTS assay for small molecule agonists of vitamin D receptor signaling (AID 588543; calls by dose curve)
Outline: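 VDR-UAS-bla HEK293T cells, 2000/well, 2% charcoal-stripped FBS; compound titration 16 h at 37 C; CCF4 beta-lactamase ratio read. Normalized to 50 nM 1-alpha,25-dihydroxyvitamin D3 (100%) and DMSO; Hill fit gives EC50, efficacy.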

[7] = target: Thyroid hormone receptor beta (Homo sapiens) (UniProt P10828); assay: qHTS assay for small molecule agonists of thyroid hormone receptor beta signaling (AID 588545; calls by dose curve)
Outline: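 TR-UAS-bla GripTite HEK 293 cells (2500/well, medium with 2% charcoal/dextran FBS) were treated in agonist mode for 18 h at 37 C, titrated. Beta-lactamase was read by CCF4 ratio after 2 h; normalized to 10 nM T3 (100%) and DMSO, Hill-fitted for EC50 and efficacy.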

[8] = qHTS assay for small molecule antagonists of retinoid X receptor alpha signaling (AID 588546; active = well fitted inhibition curve with a large enough effect in the signal ratio, with a control signal flat, not every such curve was filed as active; the % refers to the signal ratio;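 note: cells stimulated with 9-cis-retinoic acid as agonist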); conditions: HEK293T RXRa-UAS-bla, beta-lactamase ratio, antagonist mode; measured here: W530 green channel, cytotoxicity proxy
Outline: (§2)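 Beta-lactamase reporter inhibition, read as CCF4 fluorescence ratio (ex 405, em 460/530 nm) after 2 h at RT. HEK293T UAS-bla cells, 2500/well, were stimulated with 9-cis-RA at 500 or 100 nM final alongside test compound for 18 h at 37 C.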

[9] = target: Retinoic acid receptor RXR-alpha (Homo sapiens) (UniProt P19793); assay: as above; conditions: HEK293T RXRa-UAS-bla, beta-lactamase ratio, antagonist mode
Outline: as §2

[10] = target: Thyroid hormone receptor beta (Homo sapiens) (UniProt P10828); assay: qHTS assay for small molecule antagonists of thyroid hormone receptor beta signaling (AID 588547; active = well fitted inhibition curve with a large enough effect in the signal ratio, with a control signal flat, not every such curve was filed as active; the % refers to the signal ratio;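 note: cells stimulated with 0.4 nM T3 agonist during compound exposure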); conditions: TR-UAS-bla HEK293, beta-lactamase ratio, antagonist mode, 18 h
Outline: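 TR-UAS-bla GripTite HEK293 cells in 2% charcoal/dextran FBS medium; compounds 0.59 nM to 92 uM with T3 at 0.4nM final, 18 h at 37 C. Beta-lactamase read by CCF4 fluorescence (460/530 nm); Hill fits gave IC50 and efficacy.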

[11] = qHTS assay for small molecule agonists of the antioxidant response element (ARE) signaling pathway (AID 651741; active = well fitted activation curve with a large enough effect in the signal ratio; the % refers to the signal ratio)
Outline: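 HepG2 ARE-bla cells plated at 2,000 cells/well and incubated 5 h at 37 C/5% CO2 received 23 nL compound in DMSO. After 16 h at 37 C, LiveBLAzer B/G FRET substrate was applied for 2 h at room temperature and fluorescence read.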

[12] = qHTS assay for environmental chemicals that activate the Aryl hydrocarbon Receptor (AhR) signaling pathway (AID 651777); conditions: 1A2-DRE human hepatoma cells, luciferase, 24 h; activation: stronger effect = higher value; note: nearly all actives have a fitted effect of over 15% in size
Outline: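 Concentration–response screening used 1,200 1A2-DRE cells per well, 24 hr compound exposure (37 C, 5% CO2), and One-Glo luminescence as the AhR-driven CYP1A2 reporter signal.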

[13] = target: Peroxisome proliferator-activated receptor alpha (Homo sapiens) (UniProt Q07869); assay: qHTS assay for small molecule agonists of the peroxisome proliferator-activated receptor alpha (PPARalpha) signaling pathway (AID 651778); conditions: PathHunter PPARalpha complementation, chemiluminescence, 6 h; max response: stronger effect = higher value
Outline: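 Enzyme-fragment complementation assay in which ligand-bound PPARalpha translocates and forms an active enzyme that generates chemiluminescence. Cells were plated overnight, exposed to compound for 6 hr at 37 C, and then given detection reagent for 60 min at room temperature.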

[14] = qHTS assay for small molecule agonists of the antioxidant response element (ARE) signaling pathway measured by Nrf2-dependant transcriptional activity (AID 720636; active = well fitted curve in the direction sought with a large enough effect in the repeat runs; an effect the other way counts as inactive or inconclusive;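 note: HepG2 cells with an ARE-driven luciferase reporter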)
Outline: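 Attachment 6 hr at 37 C, then compound versus DMSO vehicle for 16 hr in ARE-luc HepG2 cells (1% dialyzed FBS); luminescence recorded 30 min after ONE-Glo addition at room temperature.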

[15] = qHTS assay for small molecule agonists of the antioxidant response element (ARE) signaling pathway measured by Nrf2-dependant transcriptional activity - cell viability counter screen (AID 720653; active = well fitted curve in the direction sought with a large enough effect in the repeat runs; an effect the other way counts as inactive or inconclusive); conditions: ARE-bla HepG2 viability, CellTiter-Glo ATP luminescence, 16 h; max response: stronger effect = lower value
Outline: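 ARE-bla HepG2 cells treated with compounds for 16 h at 37C; this counter screen measures viability as intracellular ATP by CellTiter-Glo luminescence after 30 min at room temperature.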

[16] = qHTS assay for cell viability of the p53RE-bla HCT-116 cell line (AID 743292); note: nearly all actives have a fitted effect of over 55% in size
Outline: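 Compound-exposed HCT-116 (p53RE-bla) cells, 4,000 per well, were kept 16 h at 37 C following a 5 h preincubation. Cell number was estimated from total ATP by CellTiter-Glo luminescence read after 30 min at room temperature.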

[17] = NCATS anti-infectives library activity on HEK293 viability as a counter-qHTS vs the C. elegans viability qHTS (AID 1745854)
Outline: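 HEK293 cells, 1500 per well, exposed 24 hr at 37C in 5% CO2 to compounds in a 1:5 titration, up to 41.7 uM final. Viability read as CellTiter-Glo luminescence after 10 min at room temperature.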

[18] = target: Nuclear receptor subfamily 1 group I member 2 (Rattus norvegicus) (UniProt Q9R1A7); assay: qHTS assay for small molecule activators of the rat pregnane X receptor (rPXR) signaling pathway (AID 651751; call rule not given here); conditions: rPXR reporter cells, luciferase (One-Glo), 24 h
[19] = qHTS assay for small molecule activators of the human pregnane X receptor (PXR) signaling pathway (AID 720659; call rule not given here)
[20] = NCATS anti-infectives library activity on the primary C. elegans qHTS viability assay (AID 1745855; calls by dose curve)
Outline: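 Viability is taken from GFP fluorescence of PE254-GFP-FLuc C. elegans imaged by laser cytometry over 7 days. Ten L1 worms per well grow at 21 °C on TOP10 E. coli capsules with titrated compound; levamisole marks toxicity.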

[21] = target: Lysosomal acid glucosylceramidase (Homo sapiens) (UniProt P04062); assay: Glucocerebrosidase-p2 (AID 348; in the data active = potency below about 10 µM; note: potency is the fitted concentration of half-maximal effect); conditions: purified GBA, blue fluorogenic substrate, 40 min
Outline: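 Compounds titrated from 0.6 nM upwards against 0.2 nM enzyme in pH 5.9 citric acid/KH2PO4, taurocholate, tween-20; blue fluorogenic substrate 80 uM, 40 min room temperature, stopped and read Ex 365/Em 440 for AC50.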

[22] = AP1 Signaling Pathway (AID 357; active = well fitted curve in either direction with a large enough effect, not every such curve was filed as active); conditions: ME-180 (cervical carcinoma) AP-1-bla reporter, EGF-induced, beta-lactamase ratio, 5 h; at 7.69 µM (top of the series) unless noted
Outline: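 AP-1-bla ME-180 cells with beta-lactamase reporter under AP-1 response element, stimulated with EC50 EGF; compounds titrated, 5 hours at 37 degrees Celsius. CCF4 read at 460/530 nm ratio; positive and negative modulators judged by AC50.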

[23] = target: Cytochrome P450 1A2 (Homo sapiens) (UniProt P05177); assay: p450-cyp1a2 (AID 410; calls by dose curve; note: potency is the fitted concentration of half-maximal effect)
Outline: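 Human CYP1A2 (20nM) demethylated Luciferin-ME at its Km (100uM) in 100mM KPO4. After 10 min compound preincubation, NADPH regeneration ran the reaction 60 min at room temperature. Luciferin was read by luminescence, normalized to 57 uM furafylline.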

[24] = target: Glucocorticoid receptor (Homo sapiens) (UniProt P04150); assay: GR-GFP Redistribution (AID 450;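 active = compounds whose dose series gives a full or clear partial fitted curve of increased nuclear translocation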; note: potency is the fitted concentration of half-maximal effect); conditions: U2OS GR-GFP nuclear translocation, laser cytometry, 2 h
[25] = target: 3',5'-cyclic-AMP phosphodiesterase 4B (Homo sapiens) (UniProt Q07343); assay: qHTS Assay for Inhibitors of PDE-IV (AID 607; active = well fitted activation curve with a large enough effect in the main read-out, with a control signal flat, not every such curve was filed as active)
Outline: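 Live HEK293 cells with a modified cyclic nucleotide-gated (CNG) channel report intracellular cAMP via membrane-potential dye fluorescence (ex 535/em 590 nm). Endogenous PDE-IV was targeted. Compounds were tested at up to 22.9 uM final; RO 20-1724 100 uM served as control.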

[26] = target: Cytochrome P450 2C9 (Homo sapiens) (UniProt P11712); assay: qHTS Assay for Inhibitors and Substrates of Cytochrome P450 2C9 (AID 883); note: potency is the fitted concentration of half-maximal effect; nearly all actives have a fitted effect of over 60% in size
Outline: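 Human CYP2C9 (10nM) with Luciferin-H at 100uM (its KM) in 25mM KPO4; compound preincubated 10 min at 37C, then NADPH regeneration for 60 min at 37C. Luciferin read by luminescence after detection reagent; normalized to 57uM sulphaphenazole as full inhibition.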

[27] = target: Cytochrome P450 3A4 (Homo sapiens) (UniProt P08684); assay: qHTS Assay for Activators of Cytochrome P450 3A4 (AID 885); note: nearly all actives have a fitted effect of over 65% in size
Outline: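 Quantitative HTS format: compounds preincubated with 20nM human CYP3A4 and Luciferin-PPXE substrate at KM, reaction started by NADPH regeneration, stopped after 60 min, luciferase luminescence read 20 min later.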

[28] = target: Dual specificity protein kinase CLK4 (Homo sapiens) (UniProt Q9HAZ1); assay: qHTS Assay for Inhibitors of CDC-like Kinase 4 (Kinase-Glo Assay) (AID 1770); note: nearly all actives have a fitted effect of over 65% in size
Outline: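 25 nM Clk4 with 100 uM RS repeat peptide and 1 uM ATP (final) in Tris pH7.5, 10 mM MgCl2, 4.5 h at room temperature. Remaining ATP measured by Kinase-Glo luciferase luminescence.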

[29] = target: Dual specificity protein kinase CLK4 (Homo sapiens) (UniProt Q9HAZ1); assay: qHTS Assay for Inhibitors of CDC-like Kinase 4 (ADP-Glo Assay) (AID 1771); note: nearly all actives have a fitted effect of over 70% in size
Outline: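 Clk4 (25 nM) was incubated 1 hr at room temperature with 100 uM RS repeat peptide and 1 uM ATP in buffer with 2 mM MgCl2, 0.5 mM EGTA, 2.5 mM DTT. ADP formed was quantified by ADP-Glo luminescence.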

[30] = target: Dual specificity protein kinase CLK4 (Homo sapiens) (UniProt Q9HAZ1); assay: qHTS Assay for Inhibitors of CDC-like Kinase 4 (ADP-FP Assay) (AID 1795);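 note: recombinant human CLK4 phosphorylating RS repeat peptide at 1 µM ATP; nearly all actives have a fitted effect of over 60% in size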
Outline: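 Recombinant Clk4 (6.25 nM) phosphorylated 100 uM RS repeat peptide with 1 uM ATP in 25 mM Tris pH 7.5, 10 mM MgCl2, 0.5 mM EGTA, 2.5 mM DTT, 0.01% Triton X-100 for 1 h. ADP was detected by Transcreener ADP2 competitive fluorescence polarization after 30 min at room temperature.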

[31] = target: Ubiquitin carboxyl-terminal hydrolase 1 (Homo sapiens) (UniProt O94782); assay: Inhibitors of USP1/UAF1: Pilot qHTS (AID 504865);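 note: rhodamine fluorescence freed from ubiquitin-rhodamine substrate followed over time; top concentration of the series differs between compounds; nearly all actives have a fitted effect of over 35% in size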
Outline: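 USP1/UAF1 complex at 1 nM preincubated 15 min at room temperature with compound, then Ub-Rho substrate added at 150 nM final. Fluorescence (480/540 nm) read kinetically in 50 mM HEPES pH 7.8, 0.5 mM EDTA, 1 mM TCEP, 0.1 mg/ml BSA, 0.01% Tween-20.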

Chain of Dual specificity protein kinase CLK4 (Homo sapiens) (Q9HAZ1 whole entry, looked up): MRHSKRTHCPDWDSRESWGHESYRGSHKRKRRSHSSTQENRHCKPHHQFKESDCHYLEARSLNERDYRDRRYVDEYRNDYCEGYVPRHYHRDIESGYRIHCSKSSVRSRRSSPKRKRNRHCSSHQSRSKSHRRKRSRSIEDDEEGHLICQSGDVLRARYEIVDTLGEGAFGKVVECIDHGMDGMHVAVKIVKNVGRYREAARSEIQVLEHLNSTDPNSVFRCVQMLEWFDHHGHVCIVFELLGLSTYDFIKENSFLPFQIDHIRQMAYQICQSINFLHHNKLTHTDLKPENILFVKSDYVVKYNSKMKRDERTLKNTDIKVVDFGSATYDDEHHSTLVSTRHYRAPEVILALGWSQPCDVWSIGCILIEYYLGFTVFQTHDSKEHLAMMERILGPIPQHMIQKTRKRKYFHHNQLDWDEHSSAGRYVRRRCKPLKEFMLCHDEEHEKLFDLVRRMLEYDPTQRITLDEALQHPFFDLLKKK
Chain of Vitamin D3 receptor (Homo sapiens) (P11473 whole entry, looked up): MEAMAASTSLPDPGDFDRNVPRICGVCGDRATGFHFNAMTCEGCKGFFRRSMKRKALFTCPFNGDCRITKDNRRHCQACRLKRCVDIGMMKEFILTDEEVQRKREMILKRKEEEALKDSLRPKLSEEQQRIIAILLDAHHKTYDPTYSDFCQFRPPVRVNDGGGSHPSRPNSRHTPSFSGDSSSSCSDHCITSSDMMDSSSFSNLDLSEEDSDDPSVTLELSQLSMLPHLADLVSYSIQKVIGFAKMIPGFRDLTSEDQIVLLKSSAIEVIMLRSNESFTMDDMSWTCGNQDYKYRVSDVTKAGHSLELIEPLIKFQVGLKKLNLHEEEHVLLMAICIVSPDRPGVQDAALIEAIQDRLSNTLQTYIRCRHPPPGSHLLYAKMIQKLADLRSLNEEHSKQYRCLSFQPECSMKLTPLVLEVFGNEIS
Chain of Thyroid hormone receptor beta (Homo sapiens) (P10828 whole entry, looked up): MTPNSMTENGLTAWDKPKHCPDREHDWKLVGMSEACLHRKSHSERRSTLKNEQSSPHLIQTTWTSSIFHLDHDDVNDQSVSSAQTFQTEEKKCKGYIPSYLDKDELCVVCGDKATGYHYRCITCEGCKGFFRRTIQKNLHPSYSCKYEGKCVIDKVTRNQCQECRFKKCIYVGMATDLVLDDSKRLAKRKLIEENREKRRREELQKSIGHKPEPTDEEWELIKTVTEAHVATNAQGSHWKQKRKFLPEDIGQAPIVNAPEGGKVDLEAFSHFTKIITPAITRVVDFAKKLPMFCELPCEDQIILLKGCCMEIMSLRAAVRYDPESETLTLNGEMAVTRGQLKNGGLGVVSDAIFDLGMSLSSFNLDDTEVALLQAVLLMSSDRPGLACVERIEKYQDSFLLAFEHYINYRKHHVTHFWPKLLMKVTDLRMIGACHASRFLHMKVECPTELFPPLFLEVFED
Chain of Peroxisome proliferator-activated receptor alpha (Homo sapiens) (Q07869 whole entry, looked up, the tested form may be a part): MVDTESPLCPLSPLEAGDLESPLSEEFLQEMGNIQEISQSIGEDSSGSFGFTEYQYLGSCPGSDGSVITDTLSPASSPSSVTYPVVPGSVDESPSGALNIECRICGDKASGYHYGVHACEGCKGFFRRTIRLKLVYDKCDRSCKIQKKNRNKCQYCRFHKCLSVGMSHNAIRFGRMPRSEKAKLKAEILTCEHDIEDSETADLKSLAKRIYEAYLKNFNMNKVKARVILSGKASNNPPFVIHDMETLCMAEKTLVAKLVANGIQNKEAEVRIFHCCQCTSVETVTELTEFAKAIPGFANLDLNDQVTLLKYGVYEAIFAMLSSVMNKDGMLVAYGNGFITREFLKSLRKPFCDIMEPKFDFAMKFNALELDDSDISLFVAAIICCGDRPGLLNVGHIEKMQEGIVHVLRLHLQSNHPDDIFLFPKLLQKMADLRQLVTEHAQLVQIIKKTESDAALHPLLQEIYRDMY
Chain of Peroxisome proliferator-activated receptor gamma (Homo sapiens) (P37231 whole entry, looked up): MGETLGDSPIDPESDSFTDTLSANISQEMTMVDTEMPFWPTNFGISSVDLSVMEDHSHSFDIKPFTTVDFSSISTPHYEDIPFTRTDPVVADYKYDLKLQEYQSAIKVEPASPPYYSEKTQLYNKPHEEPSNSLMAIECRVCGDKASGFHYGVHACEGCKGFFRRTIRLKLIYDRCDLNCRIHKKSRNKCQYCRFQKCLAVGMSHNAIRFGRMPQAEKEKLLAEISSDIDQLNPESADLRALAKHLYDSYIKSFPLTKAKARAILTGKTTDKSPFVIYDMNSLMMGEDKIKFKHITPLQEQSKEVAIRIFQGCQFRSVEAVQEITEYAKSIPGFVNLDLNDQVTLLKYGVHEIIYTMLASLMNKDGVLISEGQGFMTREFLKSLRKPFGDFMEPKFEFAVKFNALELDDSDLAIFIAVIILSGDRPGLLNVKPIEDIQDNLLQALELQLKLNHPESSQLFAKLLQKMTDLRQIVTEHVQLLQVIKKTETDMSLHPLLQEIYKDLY
Chain of Cytochrome P450 3A4 (Homo sapiens) (P08684 whole entry, looked up): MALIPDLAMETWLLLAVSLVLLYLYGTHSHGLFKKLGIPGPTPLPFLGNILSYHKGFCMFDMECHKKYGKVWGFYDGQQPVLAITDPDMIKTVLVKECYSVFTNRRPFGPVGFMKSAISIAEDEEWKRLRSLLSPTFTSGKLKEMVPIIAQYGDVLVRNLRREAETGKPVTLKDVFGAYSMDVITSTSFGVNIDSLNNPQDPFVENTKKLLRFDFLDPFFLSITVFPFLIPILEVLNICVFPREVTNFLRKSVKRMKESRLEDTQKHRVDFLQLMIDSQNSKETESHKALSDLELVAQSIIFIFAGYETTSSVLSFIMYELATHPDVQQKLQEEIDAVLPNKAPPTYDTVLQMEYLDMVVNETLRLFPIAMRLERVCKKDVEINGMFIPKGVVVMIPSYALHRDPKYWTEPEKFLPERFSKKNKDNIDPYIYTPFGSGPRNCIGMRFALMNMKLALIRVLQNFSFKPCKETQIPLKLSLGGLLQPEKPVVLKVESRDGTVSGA
Chain of Glucocorticoid receptor (Homo sapiens) (P04150 whole entry, looked up): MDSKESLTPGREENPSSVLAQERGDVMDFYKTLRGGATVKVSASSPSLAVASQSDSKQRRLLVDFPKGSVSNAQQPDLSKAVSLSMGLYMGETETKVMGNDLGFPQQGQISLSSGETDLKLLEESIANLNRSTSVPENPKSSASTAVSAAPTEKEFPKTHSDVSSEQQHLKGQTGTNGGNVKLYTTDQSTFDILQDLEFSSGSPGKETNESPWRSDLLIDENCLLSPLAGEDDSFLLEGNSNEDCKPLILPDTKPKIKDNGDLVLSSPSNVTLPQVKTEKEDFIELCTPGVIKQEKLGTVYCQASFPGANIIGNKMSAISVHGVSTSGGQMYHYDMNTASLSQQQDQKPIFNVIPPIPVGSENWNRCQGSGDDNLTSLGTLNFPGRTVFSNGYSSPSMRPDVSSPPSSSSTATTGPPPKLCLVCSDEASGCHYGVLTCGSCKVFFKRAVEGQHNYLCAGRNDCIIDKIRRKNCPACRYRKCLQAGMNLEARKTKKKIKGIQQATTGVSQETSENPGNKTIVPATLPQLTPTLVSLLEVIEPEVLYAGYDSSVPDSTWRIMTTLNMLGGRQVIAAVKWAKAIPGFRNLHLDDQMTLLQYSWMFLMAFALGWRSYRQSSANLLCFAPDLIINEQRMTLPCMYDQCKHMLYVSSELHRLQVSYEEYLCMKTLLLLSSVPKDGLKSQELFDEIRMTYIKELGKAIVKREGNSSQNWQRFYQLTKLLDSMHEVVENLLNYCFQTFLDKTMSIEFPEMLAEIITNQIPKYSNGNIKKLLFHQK
Chain of Retinoic acid receptor RXR-alpha (Homo sapiens) (P19793 whole entry, looked up): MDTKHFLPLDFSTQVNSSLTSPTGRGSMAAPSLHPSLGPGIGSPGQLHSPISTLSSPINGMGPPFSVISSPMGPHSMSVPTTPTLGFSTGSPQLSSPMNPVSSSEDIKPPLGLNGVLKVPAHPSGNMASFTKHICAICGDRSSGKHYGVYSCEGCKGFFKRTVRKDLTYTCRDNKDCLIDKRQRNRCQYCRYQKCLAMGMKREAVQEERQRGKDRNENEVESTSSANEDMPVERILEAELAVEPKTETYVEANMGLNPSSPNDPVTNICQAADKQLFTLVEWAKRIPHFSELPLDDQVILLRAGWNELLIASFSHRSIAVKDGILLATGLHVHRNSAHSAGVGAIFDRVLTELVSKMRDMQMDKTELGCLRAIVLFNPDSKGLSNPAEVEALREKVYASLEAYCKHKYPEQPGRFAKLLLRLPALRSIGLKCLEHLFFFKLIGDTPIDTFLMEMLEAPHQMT
Chain of Peroxisome proliferator-activated receptor delta (Homo sapiens) (Q03181 whole entry, looked up): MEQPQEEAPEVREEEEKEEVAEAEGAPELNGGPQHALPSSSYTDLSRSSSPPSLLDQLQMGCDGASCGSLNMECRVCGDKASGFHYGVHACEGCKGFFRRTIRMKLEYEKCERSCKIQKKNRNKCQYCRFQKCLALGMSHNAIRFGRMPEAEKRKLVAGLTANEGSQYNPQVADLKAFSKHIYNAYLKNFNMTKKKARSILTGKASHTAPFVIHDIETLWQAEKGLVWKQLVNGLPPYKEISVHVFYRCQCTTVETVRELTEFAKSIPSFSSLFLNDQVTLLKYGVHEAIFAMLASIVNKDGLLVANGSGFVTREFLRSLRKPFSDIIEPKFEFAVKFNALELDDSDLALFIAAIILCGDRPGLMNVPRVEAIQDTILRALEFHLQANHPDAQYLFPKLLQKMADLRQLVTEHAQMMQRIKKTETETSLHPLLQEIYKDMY
Chain of Nuclear receptor subfamily 1 group I member 2 (Rattus norvegicus) (Q9R1A7 whole entry, looked up): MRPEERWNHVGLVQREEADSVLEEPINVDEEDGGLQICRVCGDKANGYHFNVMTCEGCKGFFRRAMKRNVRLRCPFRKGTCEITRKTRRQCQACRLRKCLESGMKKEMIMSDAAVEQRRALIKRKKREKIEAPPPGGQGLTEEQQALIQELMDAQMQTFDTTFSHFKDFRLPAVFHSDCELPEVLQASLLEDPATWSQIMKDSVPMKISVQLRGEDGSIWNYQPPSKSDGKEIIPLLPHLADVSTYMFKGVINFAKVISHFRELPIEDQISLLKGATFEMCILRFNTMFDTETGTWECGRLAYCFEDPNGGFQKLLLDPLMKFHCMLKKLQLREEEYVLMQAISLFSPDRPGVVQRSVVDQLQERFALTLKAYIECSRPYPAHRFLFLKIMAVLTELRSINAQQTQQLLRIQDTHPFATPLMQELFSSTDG

**Q.** Which Potency [1] does the source give for `CCCCCCCCOC(=O)c1cc(O)c(O)c(O)c1` here?
**A.** inactive

**Q.** What about the max response [2] of the same compound?
**A.** -19.5%

**Q.** What about the Potency [3] of the same compound?
**A.** inactive

**Q.** And the outcome [4]?
**A.** inactive

**Q.** What about the outcome [5] of the same compound?
**A.** inactive

**Q.** And the outcome [6]?
**A.** inactive

**Q.** What about the outcome [7] of the same compound?
**A.** inactive

**Q.** What about the max response [8] of the same compound?
**A.** -11.7%

**Q.** What about the max response [9] of the same compound?
**A.** -18.9% (inactive)

**Q.** And the activity change % (negative = inhibition) [10]?
**A.** -6.19% (inactive)

**Q.** And the Potency [11]?
**A.** inactive

**Q.** What about the activation [12] of the same compound?
**A.** 0.999% (inactive)

**Q.** What about the max response [13] of the same compound?
**A.** -2.68% (inactive)

**Q.** What about the Potency [14] of the same compound?
**A.** inactive

**Q.** What about the max response [15] of the same compound?
**A.** -10.2% (inactive)

**Q.** And the Potency [16]?
**A.** inactive

**Q.** And the Potency [17]?
**A.** inactive

**Q.** And the max response [18]?
**A.** -0.212% (inactive)

**Q.** And the outcome [19]?
**A.** inactive

**Q.** Which Potency [20] does the source give for `CCCCN(Cc1ccc(C(=O)NO)cc1)C(=O)Nc1ccccc1` here?
**A.** inactive

**Q.** Which results are given for `COc1ccc(-c2nc3cnc(Oc4cccc(Cl)c4)nc3n(C[C@H]3CCCO3)c2=O)cc1`?
**A.** Potency [21]: > 11.4 µM (inactive); activity change, negative = inhibition [22]: -13.7% (inactive); Potency [23]: 5.01 µM (active); Potency [24]: > 9.22 µM (inactive); Potency [25]: inactive; Potency [26]: 5.01 µM (active); outcome [27]: inactive; Potency [28]: inactive; Potency [29]: inactive; Potency [30]: inactive; Potency [31]: inactive

From PubChem BioAssay (NCATS)
